# In PubChem BioAssay AID652257 (The Scripps Research Institute Molecular Screening Center, 2013):
# Screen size: about 370,000 compounds; about 4,800 (1.3%) were called active.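 How the source made its calls: active means inhibition above about 21% made by adding two undisclosed values (limit read from the data); inactive means the rest.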 Shown is part of a subset that was picked to be rich in actives.
# Molecular target: Protein arginine N-methyltransferase 1 (Homo sapiens) (UniProt Q99873)
# Assay: PRMT1 methyltransferase inhibitors, primary screen, biochemical, fluorescence polarization (AID 652257)
# Conditions: recombinant PRMT1, activity-based probe fluorescence polarization; at 2.79 µM; stronger effect = higher value
# Sequence of Protein arginine N-methyltransferase 1 (Homo sapiens) (Q99873 whole entry, looked up): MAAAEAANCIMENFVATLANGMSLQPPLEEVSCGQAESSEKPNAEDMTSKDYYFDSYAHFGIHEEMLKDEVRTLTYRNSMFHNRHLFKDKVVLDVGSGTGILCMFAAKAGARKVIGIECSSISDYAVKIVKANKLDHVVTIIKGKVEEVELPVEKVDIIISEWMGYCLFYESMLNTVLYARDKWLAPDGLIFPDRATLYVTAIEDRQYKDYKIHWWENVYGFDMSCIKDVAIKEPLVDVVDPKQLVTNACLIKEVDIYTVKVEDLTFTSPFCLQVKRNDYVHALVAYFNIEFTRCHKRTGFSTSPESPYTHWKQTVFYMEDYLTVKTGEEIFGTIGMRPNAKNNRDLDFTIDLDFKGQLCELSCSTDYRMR
row,SMILES,inhibition
1,COc1ccccc1S(=O)(=O)c1c(C)cc(C)[nH]c1=O,-5.06% (inactive)
2,COc1cccc(Cn2cc(COC(=O)Nc3ccc(F)cc3)nn2)c1,0.72% (inactive)
3,COc1ccccc1NC(=O)COC(=O)COc1ccccc1F,-0.97% (inactive)
4,O=C(Nc1ccc(F)cc1)c1cccnc1N1CCOCC1,0.36% (inactive)
5,O=S1(=O)c2ccc(Br)cc2OC[C@@H](Cc2ccccc2)N1Cc1cn(Cc2ccco2)nn1,-6.43% (inactive)
6,CCOC(=O)[C@]12CCCC3=C1N(CCC3)C(=O)[C@@H](CC(=O)NCC13CC4CC(CC(C4)C1)C3)C2,-3.58% (inactive)
7,Cc1ccc(-c2nnc(SCC(=O)Nc3ccc(Oc4ccccc4)cc3)n2Cc2ccco2)cc1,4.18% (inactive)
8,Brc1ccccc1C1Nc2cccc3cccc(c23)N1,39.4% (active)
9,Cc1c(C(C)CCCO)oc(=O)c2c1Oc1c(C)c(C(C)C[C@@H](C)O)oc(=O)c1C2 (stereo partly drawn),1.8% (inactive)
10,CCc1c(C)nc(N)n2c(SCC(=O)NC3CCCCC3)nnc12,-2.99% (inactive)
11,c1ccc(Cc2c(-c3ccco3)nc3c4ccccc4ccn23)cc1,26.2% (active)
12,CC[C@]1(O)C[C@@H]2CN(CCc3c([nH]c4ccccc34)[C@@](C(=O)OC)(c3cc4c(cc3OC)N(C)[C@H]3[C@@](O)(C(=O)OC)[C@H](OC(C)=O)[C@]5(CC)C=CCN6CC[C@]43[C@@H]65)C2)C1,4.62% (inactive)
13,COc1ccccc1C(C)NC(=O)Cc1ccsc1 (stereo not drawn),-0.88% (inactive)
14,C=CCN1C(=O)[C@@H](CC(=O)NCCCCc2ccccc2)[C@]2(C(=O)OCC)CCCCC/C=C/12,1.83% (inactive)
15,Cc1cccc(NC(=O)COC(=O)CCc2ccccc2)c1C,-1.61% (inactive)
16,C=CCn1c(=S)[nH]c2scc(-c3ccco3)c2c1=O,38.1% (active)
17,S=c1[nH]c2ccccc2c2ccccc12,13.6% (inactive)
18,O=C1C=CC(=O)N1c1ccc(N2CCCCC2)cc1,90.5% (active)
19,Cc1ccccc1N1CC(C(=O)Nc2nnc(SCCC3OCCO3)s2)CC1=O (stereo not drawn),5.12% (inactive)
20,CC(=O)N(O)CCCCCNC(=O)CCC(=O)N(O)CCCCCNC(=O)CCC(=O)N(O)CCCCCNC(=O)CCC(=O)O,-4.14% (inactive)

row,SMILES,inhibition
1,O=C(COC(=O)Cn1cnc2ccccc21)Nc1cccc2c1C(=O)c1ccccc1C2=O,26.1% (active)
2,O=C(CSc1nc2c(c(=O)[nH]1)CCCC2)N1CCCCC1,-3.61% (inactive)
3,CCCCn1c(N)c(N(CCOC)C(=O)c2oc3ccc(OC)cc3c2C)c(=O)[nH]c1=O,-1% (inactive)
4,CCN(CC)CCNS(=O)(=O)c1ccc(/C=C/C(=O)O)cc1,4.48% (inactive)
5,COc1ccc(C2CC(c3cccs3)=NN2c2nc(C)c(C(C)=O)s2)cc1OC (stereo not drawn),0.1% (inactive)
6,CN1C(=O)c2cc(NS(C)(=O)=O)ccc2OC[C@@H]2O[C@@H](CC(=O)NCc3ccc(-c4ccccc4)cc3)CC[C@H]21,-3.76% (inactive)
7,Cc1cccc(NC(=O)c2sc3nc(N4CCOCC4)c4c(c3c2N)CCCC4)c1,33% (active)
8,Cc1ccc(-n2c(C)cc(/C=C(\C#N)C(=O)NCC3CCCO3)c2C)cc1 (stereo not drawn),-0.82% (inactive)
9,Cc1cccc(NC(=O)CSc2nnc(CCNC(=O)OC(C)(C)C)o2)c1C,-1.24% (inactive)
10,CC(=O)N1CCOc2ccc(S(=O)(=O)N3CCC(C(=O)Nc4ccccc4F)CC3)cc21,-0.05% (inactive)
11,Cc1cc(-c2n[nH]c(=S)n2-c2ccc(C)c(C)c2)no1,4.04% (inactive)
12,Cc1cc(C(=O)OCC(=O)N2C(C)CCCC2C)c2ccccc2n1 (stereo not drawn),7.6% (inactive)
13,COc1ccccc1-c1nnc(NC(=O)c2ccc3ncsc3c2)o1,9.47% (inactive)
14,COc1ccc(-n2c(SCC(=O)Nc3ccc4cn[nH]c4c3)nnc2-c2cccnc2)cc1,-1.98% (inactive)
15,CCOC(=O)N1CCN(C(=O)C[C@@H]2C(=O)N(CCc3ccc(Cl)cc3)C3=CCCC[C@]32C(=O)OCC)CC1,0.68% (inactive)
16,O=C(NN1C(=O)C2C3C=CC(O3)C2C1=O)c1ccccc1 (stereo not drawn),-3.32% (inactive)
17,CCOC(=O)c1cnc(SCC(=O)Nc2ccccc2C(=O)OC)nc1N,-1.74% (inactive)
18,Cc1ccccc1NC(=O)Cn1nnc(-c2ccccc2F)n1,-2.95% (inactive)
19,COC(=O)C1CN(CCc2ccccc2)CCS(=O)(=O)N1Cc1cccc(Cl)c1 (stereo not drawn),4.71% (inactive)
20,COc1cc(NC(=S)N2CCCC(C)C2)cc(OC)c1OC (stereo not drawn),5.72% (inactive)

row,SMILES,inhibition
1,Cc1c[nH]c2cccc(-c3ccc(Cl)cc3)c12,-0.29% (inactive)
2,N#CC1=C(N)Oc2[nH]c(=S)[nH]c(=O)c2C12C(=O)Nc1ccccc12 (stereo not drawn),37.2% (active)
3,CCCC(O)(c1ccccc1)C(c1ccccc1)c1ccccn1 (stereo not drawn),3.01% (inactive)
4,COc1cccc(CNC(=O)C2CCCN(c3nc4ccccc4o3)C2)c1OC (stereo not drawn),-1.5% (inactive)
5,Cc1ccccc1-c1nc(CS(=O)(=O)CC(=O)NC(C)c2ccccc2)c(C)o1 (stereo not drawn),-4.8% (inactive)
6,CC(NC(=O)c1cc(=O)[nH]c2ccccc12)c1ccc(F)cc1F (stereo not drawn),0.78% (inactive)
7,CN1CCCc2nc(-c3ccccc3)ccc21,-1.81% (inactive)
8,CCN1C(=O)[C@H]2[C@@H](c3ccccc3)N[C@]3(CCCN(Cc4ccc(C)cc4)C3=O)[C@H]2C1=O,-1.43% (inactive)
9,COc1ccc(C)cc1NC(=S)N1CCOCC1,-1.44% (inactive)
10,NC(=O)c1ccc(NC(=O)COC(=O)c2c3c(nc4ccccc24)/C(=C\c2ccc4c(c2)OCO4)CCC3)cc1,141% (active)
11,Cc1ccc(-c2nn(-c3ccccc3)cc2/C=C2\SC(=S)N(CCCCCC(=O)O)C2=O)o1,78.2% (active)
12,N#Cc1c(N2CCCCC2)nc(N)c2c(N)nc(SCC(=O)O)cc12,29.1% (active)
13,c1coc(CCNc2ncnc3ccc(-c4ccc5c(c4)OCO5)cc23)c1,15% (inactive)
14,COC(=O)c1cc(C(=O)OC)cc(N2C(=O)CC(N3CCN(c4ccccc4)CC3)C2=O)c1 (stereo not drawn),3.3% (inactive)
15,Cc1cccc(N2CCC(NCc3c(C(=O)N4CCCCC4)nc4c(C)cccn34)CC2)c1,7.11% (inactive)
16,COC(=O)c1ccccc1SC1CC(=O)N(c2cccc(C)c2)C1=O (stereo not drawn),57.3% (active)
17,Clc1ccc(Nc2ccc3ccccc3n2)cc1,-3.42% (inactive)
18,Cc1ccc(NC(=O)Nc2cc(C)nn2-c2ccccc2)cc1,-2.65% (inactive)
